High-throughput results (PubChem BioAssay)
HPGD block = HPGD (human) dehydrogenase inhibition. purified HPGD, NADH fluorescence kinetic, PGE2 substrate. Potency, µM, for the others: top-dose activity change, negative = inhibition, usual class: inhibitors. 150,000 tested, 4.3% active. AID 894; further: on the % scale 0 is the no-effect control and ±100 the full control effect
Target sequence (P15428 whole entry, looked up): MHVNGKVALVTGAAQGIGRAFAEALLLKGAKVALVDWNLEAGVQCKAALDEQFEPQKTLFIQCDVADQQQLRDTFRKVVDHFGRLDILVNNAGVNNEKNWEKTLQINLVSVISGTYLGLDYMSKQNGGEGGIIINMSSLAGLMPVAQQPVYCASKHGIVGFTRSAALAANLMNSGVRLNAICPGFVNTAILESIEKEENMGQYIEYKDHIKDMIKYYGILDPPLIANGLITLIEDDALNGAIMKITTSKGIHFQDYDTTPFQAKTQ
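NADH formation kinetics: reaction with 30 uM PGE2 and 1 mM NAD+ (final), 20 nM enzyme, Tris-HCl pH 8 with Tween 20, after 15 min compound preincubation at room temperature. Fluorescence change, last versus first of five reads.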
LMNA splice mod = modulators of lamin A splicing | HeLa LMNA splicing GFP/RFP minigene ratio, 48 h | Potency, µM (top dose mostly 46.1 µM), inactives show top-dose ratio change, negative = inhibition, actives largely listed as inhibitors | 200,000 tested, 0.01% active | AID 1487; active means well fitted inhibition curve with a large enough effect in the signal ratio, with a control signal flat, not every such curve was filed as active; inconclusive means small, poorly fitted or top-dose-only effect, or effect the other way, or a change in a side signal; the % refers to the signal ratio; further: on the % scale 0 is the no-effect control and ±100 the full control effect
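S3 HeLa stable clones carrying a lamin A-EGFP splicing minigene plus DsRed2 were seeded at 600 cells/well in Opti-MEM with 2% FBS, pin-dosed and incubated 48 h at 37°C. Acumen cytometry (488 nm) gave the GFP/RFP total-intensity ratio.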
JMJD2E inh = blocks human JMJD2E demethylase activity; B2RXH2; JMJD2E catalytic domain, FDH-coupled NADH fluorescence (FDH is formaldehyde dehydrogenase); Potency, µM (top dose mostly 57.1 µM), inactives show top-dose activity change, negative = inhibition, hits mostly inhibitors; 230,000 tested, 1.6% active;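 further: 0% = wells with enzyme and -100% = buffer wells without enzyme; nearly all actives have a fitted effect of over 50% in size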
HTT aggregate = inhibitors of mutant huntingtin aggregate formation in PC12 cells | PC12 HttQ103-GFP aggregates, Acumen cytometry, 40 h | Potency, µM (doses to about 46.1 µM), for inactives: at the highest dose activity change, negative = inhibition, most hits filed as inhibitors | 220,000 tested, 1.1% active; active means well fitted curve in the direction sought with a large enough effect; inconclusive means small, poorly fitted or top-dose-only effect, or another doubt; inactive means no such curve, though single readings can be large; an effect the other way counts as inactive or inconclusive; further: on the % scale 0 is the no-effect control and ±100 the full control effect; nearly all actives have a fitted effect of over 60% in size
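Inducible Q103 Huntingtin exon 1–GFP PC12 line, 1500 cells/well in phenol red free DMEM with 5% equine and 5% calf serum. Tebufenozide 100 nM induced expression; compounds titrated; aggregates quantified by cytometry.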
ALDH1A1 inh = blocks purified human ALDH1A1 activity. 220,000 tested, 7.3% active. Potency, µM (doses to about 75.3 µM), for the others: at the highest dose activity, negative = inhibition, usual class: inhibitors. Purified ALDH1A1, NADH fluorescence, propionaldehyde substrate. P00352;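 further: plate controls were no enzyme wells and a reference inhibitor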
Target sequence (P00352 whole entry, looked up): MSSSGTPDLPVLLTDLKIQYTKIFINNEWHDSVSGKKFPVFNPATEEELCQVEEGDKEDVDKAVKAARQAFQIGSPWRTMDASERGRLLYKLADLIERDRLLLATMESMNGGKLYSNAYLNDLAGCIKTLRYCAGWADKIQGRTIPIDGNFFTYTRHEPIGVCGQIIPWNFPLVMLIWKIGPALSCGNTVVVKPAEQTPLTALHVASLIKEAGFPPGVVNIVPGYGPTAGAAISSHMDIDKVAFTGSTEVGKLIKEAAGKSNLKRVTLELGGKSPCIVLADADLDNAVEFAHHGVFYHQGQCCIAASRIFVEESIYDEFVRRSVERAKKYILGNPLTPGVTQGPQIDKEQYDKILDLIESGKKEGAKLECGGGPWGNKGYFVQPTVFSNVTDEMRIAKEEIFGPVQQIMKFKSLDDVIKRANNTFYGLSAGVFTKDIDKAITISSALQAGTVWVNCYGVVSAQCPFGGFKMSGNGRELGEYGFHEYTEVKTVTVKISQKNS
HTT ATP protect = protects HTT-Q103 PC12 cells, measured by ATP. PC12 HTT-Q103 induced, cytoprotection, ATP luminescence, 40 h. Potency, µM (highest dose often 56.4 µM), for the others: cytoprotection (ATP increase), most hits filed as activators. 230,000 tested, 0.14% active. AID 1471; active means well fitted curve in the direction sought with a large enough effect; inconclusive means small, poorly fitted or top-dose-only effect, or another doubt; inactive means no such curve, though single readings can be large; an effect the other way counts as inactive or inconclusive; further: % of control where 0% means no effect; nearly all actives have a fitted effect of over 45% in size
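Compounds added alongside 100 nM tebufenozide, which induces toxic Q103 huntingtin exon 1-GFP in stable PC12 cells; surviving cells quantified by luminescent ATP measurement. Medium: phenol red-free DMEM, 5% equine and 5% calf serum.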
The depositor's hits bear a star; ? = inconclusive; . = no result shown; ! = repeats disagree; [ ] = another dose, or the depositor's remark. This is a sample that favours compounds with a hit; in the whole collection about 9.2% have one here. Unless noted, the call rests on the fitted dose curve; in most records, active means well fitted inhibition curve with a large enough effect (not every such curve was filed as active); inconclusive means small, poorly fitted or top-dose-only effect, or another doubt; inactive means no such curve, though single readings can be large or run the other way. Potency means the concentration at half of the fitted maximal effect.

SMILES	HPGD block	LMNA splice mod	JMJD2E inh	HTT aggregate	ALDH1A1 inh	HTT ATP protect
C=CCSc1nc2sc3c(c2c(=O)n1CC)CCc1ccccc1-3	2.2µM*	1%	?	-30%	1.6µM*	-10%
CCN(CC)S(=O)(=O)c1ccc(NN)nc1	.	?	?	-14%	-7%	4%
CCCC1CC(C)(C(=O)CSc2n[nH]c(-c3ccccc3)n2)OC1=O (stereo not drawn)	-30%	-16%	-13%	17%	10µM*	-5%
Nc1c(Cl)ncnc1N/N=C/c1ccccn1	-15%	?	20µM*	?	-10%	36%[0.074 µM]
CCOc1cc(NC(=S)NCCCN2CCOCC2)c(OCC)cc1NC(=O)C1CC1	-8%	-7%	2%	1%	8%	27%[10 µM]
O=C(NC1CC2CCC1C2)C1COc2ccccc2O1 (stereo not drawn)	14µM*	-1%	3%	6%	3%	1%[1.9 µM]
COc1ccccc1CN1CC2(CCN(S(C)(=O)=O)CC2)C1	-3%	.	.	.	3%	-8%
Cc1nn(CCC(=O)N2CCN(c3ccccc3F)CC2)c(C)c1S(=O)(=O)N1CCCC1	.	-4%[46 µM]	.	.	.	.
CCOc1ccc(OCC)c(NC(=O)C2CCN(c3nnc(-n4cccc4)s3)CC2)c1	.	0%[46 µM]	.	.	.	.
CC(=O)NC(c1cccs1)c1cc([N+](=O)[O-])c2cccnc2c1O (stereo not drawn)	-20%	?	8.9µM*	3.2µM*	-7%	-56%[10 µM]
CCOC(=O)CSC1=NC(=O)CS1	14µM*	?	2%	-1%	32µM*	-9%
COc1cc(NC(=S)NCc2ccco2)cc(OC)c1	?	-5%	-6%	-23%	?	-2%[10 µM]
CCOC(=O)Cc1nnc2c(Nc3ccc(Cl)cc3)nc3nonc3n12	-1%	-24%	-8%	18µM*	-10%	7%[10 µM]
COc1ccc(Nc2nc(N)nc(CSc3n[nH]c(-c4ccccc4)n3)n2)cc1	22µM*	-16%	1%	4%	2%	-27%
Cc1ncoc1C(=O)N1CCCC(C(=O)c2cccc(OC(C)C)c2)C1 (stereo not drawn)	.	.	-5%	3%[9.22 µM]	25µM*	1%[10 µM]
O=C(Nc1nn[nH]n1)c1nc(-c2ccccc2)cc(=O)[nH]1	-6%	.	.	.	-14%[13.5 µM]	-10%[10 µM]
Cc1nc([N+](=O)[O-])c(Br)n1CC(=O)c1cccc([N+](=O)[O-])c1	.	-2%[9.22 µM]	6%	?	25µM*	-60%[10 µM]
CCCCC/C=C\C=C\C(O)CCCCCCCC(=O)O (stereo not drawn)	-2%	.	-8%	.	-7%	-25%
Cn1c(=O)c2[nH]c([C@@H]3CC(=O)C[C@H](c4nc5c([nH]4)c(=O)n(C)c(=O)n5C)N3)nc2n(C)c1=O	-12%	.	.	.	3%[13.5 µM]	12%[10 µM]
O=C(OCCCN1CCOCC1)c1ccc(O)c(O)c1	.	.	16µM*	-22%[9.22 µM]	.	8%[10 µM]
Cc1cc(/C=N/NC(N)=S)c(C)n1-c1ccc(Cl)cc1	-12%	-3%	5%	7%	32µM*	6%[10 µM]
Cn1c(=O)[nH]c(=O)c2c1nc(Br)n2CCC(=O)c1ccccc1	-9%	3%	3%	-5%	3.5µM*	9%[10 µM]
Cc1ccc(NCc2nnc(SCC(=O)Nc3ncc(C)s3)n2CC2CCCO2)c(C)c1 (stereo not drawn)	-12%	?	-8%	-9%	4.5µM*	-20%[10 µM]
O=C(c1csnn1)N1CCC2(CCCN(c3ccccc3)C2)CC1	-8%	.	.	.	?	-30%
CC(C)(C)OC(=O)[C@H]([C@@H]1N[C@@H](C(=O)O)C(C)(C)S1)N1C(=O)c2ccccc2C1=O	.	.	.	.	.	1%[10 µM]
SMILES	HPGD block	LMNA splice mod	JMJD2E inh	HTT aggregate	ALDH1A1 inh	HTT ATP protect
O=C(c1ccco1)N1CCN(c2nc(C(F)(F)F)nc3c2nnn3Cc2ccccc2)CC1	?	?	?	?	14µM*	35%[10 µM]
CCCOC(=O)Nc1cc(OC)ccc1[N+](=O)[O-]	.	21%[46 µM]	2%	-1%	-5%	-33%
CCSc1nc2nn(-c3ccccc3)c(=O)c-2c2n1CCCCC2	-18%	2%	0%	-1%	2.5µM*	1%
O=C(CCS(=O)(=O)c1ccc(Br)s1)NCc1ccccc1	4%	7%	-2%	11%	1%	-7%
COCc1[nH]nc2c1C(c1ccc(F)cc1F)C(C#N)=C(N)O2 (stereo not drawn)	-10%	5%	-1%	-1%	4%	3%
C/C(CCN1CCc2nc(-c3ccccc3)c(-c3ccccc3)cc2C1)=N\O[C@@H](C)CN1CCCc2nc(C)c(C)cc21	.	.	.	.	-14%[13.5 µM]	32%[10 µM]
Cc1cc2c(nc1C)CCCN2CC(O)CN1CCCc2nc(C)c(C)cc21	.	.	.	.	11%[13.5 µM]	-43%[10 µM]
O=C(O)CSCC(=O)c1ccccc1	-24%	6%	-2%	5%	14µM*	-10%
CC(C)Cn1c(Cc2ccccc2)n[nH]c1=S	-24%	5%	5%	5%	16µM*	0%
O=C(Nc1ccc([N+](=O)[O-])cc1)Nc1ccc(OC(F)F)c(Cl)c1	-4%	?	-4%	11µM*	-1%	.
O=C(Cn1cnc2ccccc21)OCC(=O)N1CCCc2ccccc21	-4%	-1%	3%	-4%[9.22 µM]	14µM*	-5%[10 µM]
CCOC(=O)c1ccc(N2C(=O)CC(NC3CCN(C(=O)c4ccc(F)cc4)CC3)C2=O)cc1 (stereo not drawn)	-7%	-4%	-2%	-13%	14µM*	-1%[0.074 µM]
Cn1c(C(=O)N2CCCC(C(=O)c3ccc(C(F)(F)F)cc3)C2)cc(=O)n(C)c1=O (stereo not drawn)	.	21%[46 µM]	-5%	5%[9.22 µM]	8%	8%[10 µM]
O=C(CSc1nc2[nH]ncc2c(=O)n1-c1ccccc1)c1ccc2c(c1)OCCO2	0%	?	-1%	-32%	0.32µM*	-23%
COC(=O)[C@@]1(Cc2ccc(OC)cc2)[C@H]2c3cc(C(=O)N(C)C)n(Cc4ccccn4)c3C[C@H]2CN1C(=O)c1ccccc1	-6%	.	-4%	.	7%	?
O=C(Nc1nc2c(F)cc(F)cc2s1)c1ccc2c(c1)OCCO2	.	-2%[46 µM]	.	.	.	.
CCN(CCS(=O)(=O)c1ccc(Cl)cc1)C(=O)Nc1ccc(Cl)cc1	.	.	0%	4%[9.22 µM]	.	-2%[10 µM]
CC(=O)c1c[nH]c(C(=O)NCC2CCCO2)c1 (stereo not drawn)	0%	-5%	11%	8%	8%	-4%[10 µM]
CN(Cc1cccc(Cl)c1Cl)C(=O)c1ccc(NC(=O)CC#N)cc1	18µM*	-3%	-7%	13%	-15%	28%[10 µM]
Cc1ccc2c(CC(=O)NCc3ccco3)coc2c1C	2.8µM*	?	7%	-4%	25µM*	-23%[10 µM]
CCCCC[C@H](O)/C=C/[C@H]1C(=O)C=C[C@@H]1C/C=C\CCCC(=O)O	-10%	.	5%	.	2%	5.6µM*!
CCCn1c(-c2ccc(F)cc2)nc2c(NCCN3CCSCC3)nc(C)nc21	-6%	.	-12%	.	?	-36%
CCOC(=O)Cn1c(=O)n(Cc2ccco2)c(=O)c2ccc(C(=O)NCCc3ccccc3)cc21	-12%	9%	?	-7%	4µM*	-25%
